{
  "source": "the supplement of paper PMC8728848",
  "binders": {"B1": {"name": "Pbx2CASH domain (Cryptococcus neoformans) (protein)", "chain": "GIPGPNRLYRLSGPIIFTAADQEIATYGYPTGSERAVLRVEGRNTATAIQGDCRRCARVSVKNLVVDGNRKKLGRMRDFQLATGLVVLGGNEGQSIQNSWIKNPRGFTAIHIREGDKLQCSGARVEKNEIGPVGEEYDPEKDGDDPEMSPLGRPLADGVSIACRDSFIRDNTFRDNTDAAIVVYCSPGTLIHA"}},
  "test_in_all_cases": "glycan array binding signal (z-score within array); higher = stronger binding",
  "conditions_in_all_cases": "glycan notation: IUPAC condensed, linker removed",
  "key": {"[1]": {"target": "Fuc(a1-2)Gal(b1-3)GalNAc(b1-4)[Neu5Ac(a2-3)]Gal(b1-4)Glc", "in_short": "(§1)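 The binding signal is a Z-score computed within each array. Data were drawn from 3228 arrays in the Consortium for Functional Glycomics database, restricted to those with a known protein sequence. Scores were averaged over arrays of the same protein sequence at different concentrations or buffers, and over linkers, and negative values can be taken as non-binding.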"}, "[2]": {"target": "Fuc(a1-2)Gal(b1-3)[Fuc(a1-4)]GlcNAc(b1-2)Man(a1-3)[Fuc(a1-2)Gal(b1-3)[Fuc(a1-4)]GlcNAc(b1-2)Man(a1-3)]Man(b1-4)GlcNAc(b1-4)GlcNAc", "in_short": "as §1"}, "[3]": {"target": "Fuc(a1-2)Gal(b1-3)[Fuc(a1-4)]GlcNAc(b1-3)[Gal(b1-4)GlcNAc(b1-6)]Gal(b1-4)Glc", "in_short": "as §1"}, "[4]": {"target": "Fuc(a1-2)Gal(b1-4)GlcNAc(b1-2)Man(a1-3)[Fuc(a1-2)Gal(b1-4)GlcNAc(b1-2)Man(a1-6)]Man(b1-4)GlcNAc(b1-4)[Fuc(a1-6)]GlcNAc", "in_short": "as §1"}, "[5]": {"target": "Fuc(a1-2)Gal(b1-4)[Fuc(a1-3)]GlcNAc(b1-3)GalNAc", "in_short": "as §1"}, "[6]": {"target": "Fuc(a1-2)Gal(b1-4)[Fuc(a1-3)]GlcNAc(b1-3)[Neu5Ac(a2-6)Gal(b1-4)GlcNAc(b1-6)]Gal(b1-4)Glc", "in_short": "as §1"}, "[7]": {"target": "Fuc(a1-2)[Gal(a1-3)]Gal(b1-4)[Fuc(a1-3)]GlcNAc", "in_short": "as §1"}, "[8]": {"target": "Fuc(a1-2)[GalNAc(a1-3)]Gal(b1-4)GlcNAc(b1-2)Man(a1-3)[Fuc(a1-2)[GalNAc(a1-3)]Gal(b1-4)GlcNAc(b1-2)Man(a1-6)]Man(b1-4)GlcNAc(b1-4)[Fuc(a1-6)]GlcNAc", "in_short": "as §1"}, "[9]": {"target": "Fuc(a1-2)[GalNAc(a1-3)]Gal(b1-4)[Fuc(a1-3)]GlcNAc(b1-3)GalNAc", "in_short": "as §1"}, "Fuc(a1-3)GlcNAc": {"target": "Fuc(a1-3)GlcNAc", "in_short": "as §1"}, "[10]": {"target": "Fuc(a1-3)[Gal(b1-4)]GlcNAc(b1-2)Man(a1-3)[Fuc(a1-3)[Gal(b1-4)]GlcNAc(b1-2)Man(a1-6)]Man(b1-4)GlcNAc(b1-4)GlcNAc", "in_short": "as §1"}, "Gal(a1-3)Gal(b1-3)GlcNAc": {"target": "Gal(a1-3)Gal(b1-3)GlcNAc", "in_short": "as §1"}, "[11]": {"target": "Gal(a1-3)Gal(b1-3)GlcNAc(b1-2)Man", "in_short": "as §1"}, "[12]": {"target": "Gal(a1-3)Gal(b1-3)[Fuc(a1-4)]GlcNAc(b1-2)Man(a1-3)[Gal(a1-3)Gal(b1-3)[Fuc(a1-4)]GlcNAc(b1-2)Man(a1-6)]Man(b1-4)GlcNAc(b1-4)GlcNAc", "in_short": "as §1"}, "[13]": {"target": "Gal(a1-3)Gal(b1-4)GlcNAc(b1-2)Man(a1-3)[Gal(a1-3)Gal(b1-4)GlcNAc(b1-2)Man(a1-6)]Man(b1-4)GlcNAc(b1-4)GlcNAc", "in_short": "as §1"}, "[14]": {"target": "Gal(a1-3)Gal(b1-4)GlcNAc(b1-6)GalNAc", "in_short": "as §1"}, "Gal(b1-2)Gal": {"target": "Gal(b1-2)Gal", "in_short": "as §1"}, "[15]": {"target": "Gal(b1-3)GlcNAc(b1-3)Gal(b1-4)GlcNAc(b1-2)[Gal(b1-3)GlcNAc(b1-3)Gal(b1-4)GlcNAc(b1-6)]Man(a1-6)[Gal(b1-3)GlcNAc(b1-3)Gal(b1-4)GlcNAc(b1-2)Man(a1-3)]Man(b1-4)GlcNAc(b1-4)[Fuc(a1-6)]GlcNAc", "in_short": "as §1"}, "[16]": {"target": "Gal(b1-3)GlcNAc(b1-3)GalNAc", "in_short": "as §1"}, "[17]": {"target": "Gal(b1-3)[Fuc(a1-4)]GlcNAc(b1-2)Man(a1-3)[Gal(b1-3)[Fuc(a1-4)]GlcNAc(b1-2)Man(a1-6)]Man(b1-4)GlcNAc(b1-4)[Fuc(a1-6)]GlcNAc", "in_short": "as §1"}, "[18]": {"target": "Gal(b1-3)[Fuc(a1-4)]GlcNAc(b1-6)GalNAc", "in_short": "as §1"}, "[19]": {"target": "Gal(b1-3)[Neu5Ac(a2-6)]GlcNAc(b1-4)Gal(b1-4)Glc", "in_short": "as §1"}, "[20]": {"target": "Gal(b1-4)GlcNAc(b1-2)Man(a1-3)[Gal(b1-4)GlcNAc(b1-2)Man(a1-6)]Man(b1-4)GlcNAc(b1-4)[Fuc(a1-6)]GlcNAc", "in_short": "as §1"}, "[21]": {"target": "Gal(b1-4)GlcNAc(b1-2)[Gal(b1-4)GlcNAc(b1-4)]Man(a1-3)[GlcNAc(b1-4)][Gal(b1-4)GlcNAc(b1-2)[Gal(b1-4)GlcNAc(b1-6)]Man(a1-6)]Man(b1-4)GlcNAc(b1-4)GlcNAc", "in_short": "as §1"}, "[22]": {"target": "Gal(b1-4)GlcNAc(b1-2)[Gal(b1-4)GlcNAc(b1-6)]Man(a1-6)[Gal(b1-4)GlcNAc(b1-2)Man(a1-3)]Man(b1-4)GlcNAc(b1-4)GlcNAc", "in_short": "as §1"}, "[23]": {"target": "Gal(b1-4)GlcNAc(b1-3)Gal(b1-4)GlcNAc(b1-2)Man(a1-3)[Gal(b1-4)GlcNAc(b1-3)Gal(b1-4)GlcNAc(b1-2)Man(a1-6)]Man(b1-4)GlcNAc(b1-4)GlcNAc", "in_short": "as §1"}, "[24]": {"target": "Gal(b1-4)GlcNAc(b1-3)Gal(b1-4)GlcNAc(b1-2)Man(a1-3)[Gal(b1-4)GlcNAc(b1-3)Gal(b1-4)GlcNAc(b1-2)Man(a1-6)]Man(b1-4)GlcNAc(b1-4)[Fuc(a1-6)]GlcNAc", "in_short": "as §1"}, "[25]": {"target": "Gal(b1-4)GlcNAc(b1-3)Gal(b1-4)GlcNAc(b1-3)Gal(b1-4)GlcNAc(b1-2)Man(a1-3)[Gal(b1-4)GlcNAc(b1-3)Gal(b1-4)GlcNAc(b1-3)Gal(b1-4)GlcNAc(b1-2)Man(a1-6)]Man(b1-4)GlcNAc(b1-4)GlcNAc", "in_short": "as §1"}, "[26]": {"target": "Gal(b1-4)GlcNAc(b1-3)Gal(b1-4)GlcNAc(b1-3)Gal(b1-4)GlcNAc(b1-2)Man(a1-3)[Gal(b1-4)GlcNAc(b1-3)Gal(b1-4)GlcNAc(b1-3)Gal(b1-4)GlcNAc(b1-2)Man(a1-6)]Man(b1-4)GlcNAc(b1-4)[Fuc(a1-6)]GlcNAc", "in_short": "as §1"}},
  "note": "This excerpt belongs to a sample that is enriched for the strongest signals.",
  "data": [
    {"binder": "B1", "values": [
      {"measurement": "glycan array binding signal (z-score)", "setting": "[1]", "value": -0.327},
      {"measurement": "glycan array binding signal (z-score)", "setting": "[2]", "value": 0.448},
      {"measurement": "glycan array binding signal (z-score)", "setting": "[3]", "value": -0.27},
      {"measurement": "glycan array binding signal (z-score)", "setting": "[4]", "value": 0.625},
      {"measurement": "glycan array binding signal (z-score)", "setting": "[5]", "value": 5.37},
      {"measurement": "glycan array binding signal (z-score)", "setting": "[6]", "value": 0.299},
      {"measurement": "glycan array binding signal (z-score)", "setting": "[7]", "value": -0.331},
      {"measurement": "glycan array binding signal (z-score)", "setting": "[8]", "value": -0.315},
      {"measurement": "glycan array binding signal (z-score)", "setting": "[9]", "value": 2.74},
      {"measurement": "glycan array binding signal (z-score)", "setting": "Fuc(a1-3)GlcNAc", "value": -0.751},
      {"measurement": "glycan array binding signal (z-score)", "setting": "[10]", "value": -0.141},
      {"measurement": "glycan array binding signal (z-score)", "setting": "Gal(a1-3)Gal(b1-3)GlcNAc", "value": 0.751},
      {"measurement": "glycan array binding signal (z-score)", "setting": "[11]", "value": 1.4},
      {"measurement": "glycan array binding signal (z-score)", "setting": "[12]", "value": 2.46},
      {"measurement": "glycan array binding signal (z-score)", "setting": "[13]", "value": 0.227},
      {"measurement": "glycan array binding signal (z-score)", "setting": "[14]", "value": -0.025},
      {"measurement": "glycan array binding signal (z-score)", "setting": "Gal(b1-2)Gal", "value": -0.585},
      {"measurement": "glycan array binding signal (z-score)", "setting": "[15]", "value": 2.19},
      {"measurement": "glycan array binding signal (z-score)", "setting": "[16]", "value": 0.422},
      {"measurement": "glycan array binding signal (z-score)", "setting": "[17]", "value": -0.077},
      {"measurement": "glycan array binding signal (z-score)", "setting": "[18]", "value": 1.39},
      {"measurement": "glycan array binding signal (z-score)", "setting": "[19]", "value": -0.128},
      {"measurement": "glycan array binding signal (z-score)", "setting": "[20]", "value": -0.487},
      {"measurement": "glycan array binding signal (z-score)", "setting": "[21]", "value": 0.057},
      {"measurement": "glycan array binding signal (z-score)", "setting": "[22]", "value": -0.632},
      {"measurement": "glycan array binding signal (z-score)", "setting": "[23]", "value": 3.98},
      {"measurement": "glycan array binding signal (z-score)", "setting": "[24]", "value": 0.897},
      {"measurement": "glycan array binding signal (z-score)", "setting": "[25]", "value": 6.89},
      {"measurement": "glycan array binding signal (z-score)", "setting": "[26]", "value": 0.266}
    ]}
  ]
}
